The record followed here is PubChem BioAssay (NCATS).

SMILES strings stand for the structures. Several values for one entry are separate records, joined by “and”; a condition that tells them apart may be missing. Equal entries are not always repeated. Values without a mark were called inactive. Records with an inconclusive call do not appear. Activity calls are given as the source filed them. Calls follow the shape of the dose curve; as a rule, active = well fitted curve in the direction sought with a large enough effect; inconclusive = small, poorly fitted or top-dose-only effect, or another doubt; inactive = no such curve, though single readings can be large; an effect the other way counts as inactive or inconclusive.

The nature of assay [1]: Primary qHTS for inhibitors of nuclear receptor binding SET domain protein 2 (NSD2) in an RCH-ACV wild type WT cells (2C) (AID 1645877; also: nearly all actives have a fitted effect of over 70% in size; also: potency is read from the fitted curve at half-maximal effect; as to activity change, negative = cell killing: % is scaled to controls: 0 for no effect and ±100 for the full control effect). (qHTS replaces the single test concentration by a dilution series.)
Assay [2] has as its target Glutathione peroxidase 1 (Homo sapiens) (UniProt P07203). As to the kind of experiment: Primary qHTS Assay for Inhibitors of Recombinant Selenoprotein Glutathione Peroxidase 1 (GPX1) (AID 1845191). Also: nearly all actives have a fitted effect of over 65% in size. As to activity, negative = inhibition: % is scaled to controls: 0 for no effect and ±100 for the full control effect. In short, it runs like this: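 GR-coupled readout: NADPH consumption tracked by fluorescence, ex 340/em 450 nm, at t=0 and after 15 min at RT. Final mix 10 nM GPX1, 1 mM GSH, 0.5 mM CHP, 0.5 mM NADPH, 100 nM GR, 0.01% BSA, following 30 min enzyme–compound preincubation.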

In assay [3] the target is Phospholipid hydroperoxide glutathione peroxidase GPX4 (Homo sapiens) (UniProt P36969). As to the kind of experiment: Primary qHTS Assay for Inhibitors of Recombinant Selenoprotein Glutathione Peroxidase 4 (GPX4) (AID 1845192). Also: nearly all actives have a fitted effect of over 65% in size. As to activity change, negative = inhibition: series mostly up to about 50 µM; % is scaled to controls: 0 for no effect and ±100 for the full control effect. In short, it runs like this:
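Steps: GPX4 plus compound, 30 min RT; add GR/GSH/NADPH master mix; start with cumene hydroperoxide; read 340/450 nm fluorescence at 0 and 15 min. Finals were 200 nM GPX4, 1 mM GSH, 0.5 mM CHP, 0.5 mM NADPH, 100 nM GR.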

Assay [4] concerns the target Luciferin 4-monooxygenase (Photinus pyralis) (UniProt P08659). As to the kind of experiment: Primary firefly luciferase (FLuc) qHTS assay for identification of artifact compounds. (AID 1845220). Also: nearly all actives have a fitted effect of over 60% in size.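 As to activity change, negative = inhibition: series mostly up to about 54 µM; plate controls were DMSO vehicle for no effect and no enzyme for full effect.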 In short, it runs like this: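 Titrated compounds were incubated 15 min at RT, protected from light, with luciferin and ATP at 10 uM; reaction started with 10 nM FLuc, luminescence imaged at 5 min, and concentration-response fitted by Hill equation.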

The nature of assay [5]: Primary fluorescence-based thiol-reactive (MSTI) qHTS assay for identification of artifact compounds. (AID 1845221). Also: nearly all actives have a fitted effect of over 65% in size. Also: potency is read from the fitted curve at half-maximal effect.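 As to activity change, negative = thiol reactive: series mostly up to about 54 µM; thiol-reactive compounds lower the probe fluorescence signal.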 In short, it runs like this: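 Curve-fitted percent inhibition (4-parameter Hill) derived from fluorescence, Ex 525/Em 598 nm, scaled with Acetyl-MSTI and MSTI; 1 h incubation at room temperature.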
Assay [6] concerns Nanoluciferase (engineered Oplophorus gracilirostris luciferase). As to the kind of experiment: Primary Nanoluciferase (NLuc) qHTS assay for identification of artifact compounds. (AID 1845222).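 Also: NLuc secreted into diluted conditioned medium of S16 cells; series mostly up to about 54 µM; 0% = DMSO and -100% = no enzyme.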 In short, it runs like this:
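qHTS format, against NLuc in S16 cell-conditioned medium. Nano-Glo substrate 1:100 was added after 15 min at room temperature. Luminescence was taken after a further 5 min.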

The nature of assay [7]: Primary redox qHTS assay for identification of artifact compounds. (AID 1845223).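 Also: 0% = DMSO and 100% = reference compound.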 An outline of the steps: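 Redox-cycling detection via DTT (250 uM final) oxidation coupled to Amplex Red (25 uM)/HRP (250 mU/mL) in HBSS. 15 min preincubation plus 30 min after DTT, room temperature. Ex/Em 525/598 nm; 4-parameter Hill fit against DMSO and 10 uM DA3003.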

Sequence of Phospholipid hydroperoxide glutathione peroxidase GPX4 (Homo sapiens) (P36969 whole entry, looked up): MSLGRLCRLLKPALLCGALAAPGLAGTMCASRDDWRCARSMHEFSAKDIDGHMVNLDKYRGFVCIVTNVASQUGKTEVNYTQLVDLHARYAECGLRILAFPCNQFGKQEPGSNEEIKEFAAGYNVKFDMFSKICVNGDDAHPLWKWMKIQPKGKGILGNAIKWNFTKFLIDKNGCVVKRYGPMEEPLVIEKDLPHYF
Sequence of Glutathione peroxidase 1 (Homo sapiens) (P07203 whole entry, looked up): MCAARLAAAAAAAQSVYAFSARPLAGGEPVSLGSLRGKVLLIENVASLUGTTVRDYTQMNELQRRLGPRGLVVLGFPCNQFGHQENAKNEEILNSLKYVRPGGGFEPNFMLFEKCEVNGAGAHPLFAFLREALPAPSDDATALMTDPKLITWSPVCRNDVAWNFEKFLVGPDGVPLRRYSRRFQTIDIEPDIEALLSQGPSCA

For `CC(=O)O[C@H]1CC[C@@]2(C)C(CC[C@@H](C)[C@]23Cc2c(O)cc4c(c2O3)CN([C@@H](CCC(=O)O)C(=O)O)C4=O)C1(C)C` (stereo partly specified), the Potency result in assay [1], in assay [2], in assay [3], in assay [4], in assay [5] and in assay [6] was “inactive” in each case. In assay [7], the Potency result was “inactive”.

In the case of `O=C1NC2CCc3nc4ccccc4c(=O)n3C2=Nc2ccccc21` (stereo unspecified), the Potency result in assay [1], in assay [2], in assay [3], in assay [4], in assay [5] and in assay [6] was “inactive” in each case. Besides, the Potency result in assay [7] was “inactive”.

As for `CCC(CC)C(=O)Nc1sc2c(c1C#N)CCC(C(C)(C)CC)C2` (stereo unspecified), the Potency entry in assay [1], in assay [2], in assay [3], in assay [4], in assay [5] and in assay [6] was “inactive” throughout. Besides, the Potency entry in assay [7] is “inactive”.

As to `CC(=O)OC1C(c2ccccc2)CCC(c2ccccc2)C1OC(C)=O` (stereo unspecified), the Potency entry in assay [1], in assay [2], in assay [3], in assay [4], in assay [5] and in assay [6] was “inactive” each time. In addition, the Potency entry in assay [7] was “inactive”.

Consider `O=C(Nc1nc2ccccc2n1CCc1ccccc1)c1ccccc1`, for which the Potency in assay [1] was 5.15 µM (active). Further, the Potency result in assay [2], in assay [3], in assay [4], in assay [5], in assay [6] and in assay [7] was “inactive” in each case.

For the compound `CC(=O)O[C@@H]1c2c(C)coc2C(=O)[C@@]23O[C@@H]2CC[C@H](C)[C@@]13C`, the Potency result in assay [1], in assay [2], in assay [3], in assay [4], in assay [5] and in assay [6] was “inactive” in each case. For the same compound, the Potency entry in assay [7] is “inactive”.

With `COC(=O)C1(C)CCC2(C(=O)O)CCC3(C)C(=CCC4C5(C)CC(O)C(OC6OCC(O)C(O)C6O)C(C)(CO)C5CCC43C)C2C1` (stereo unspecified), the Potency entry in assay [1], in assay [2], in assay [3], in assay [4], in assay [5] and in assay [6] was “inactive” each time. For the same compound, in assay [7], the Potency result is “inactive”.

For `C=C1CC[C@@H]2[C@@](C)(CO[C@@H]3O[C@H](CO)C(O)[C@H](O)C3O)[C@H](O)CC[C@@]2(C)[C@@H]1CC/C(C)=C/CO` (stereo partly specified), the activity change, negative = cell killing in assay [1] was -1.61% [at 9.23 µM]. Also, the Potency entry in assay [2] and in assay [3] was “inactive” each time. In addition, the activity change, negative = inhibition in assay [4] was -1.11% [at 11.6 µM]. Besides, the activity change, negative = thiol reactive in assay [5] was 21.9% [at 11.5 µM]. Moreover, the activity, negative = inhibition in assay [6] was 2.18% [at 11.6 µM]. Also, in assay [7], the redox activity (% of DA3003) was 11.9% [at 11.5 µM].

As to `CC(=O)OC1C[C@]2(C)C(O)CC(C)=C[C@H](OC(=O)c3ccc(O)cc3)C2[C@]1(O)C(C)C` (stereo partly specified), the Potency entry in assay [1], in assay [2], in assay [3], in assay [4], in assay [5] and in assay [6] was “inactive” each time. Further, in assay [7], the Potency entry was “inactive”.

For the compound `O=C(/C=C\n1cnc(-c2cc(C(F)(F)F)cc(C(F)(F)F)c2)n1)N1CC(F)(F)C1`, in assay [1], the Potency was 0.833 µM (active). Also, the Potency result in assay [2], in assay [3], in assay [4], in assay [5], in assay [6] and in assay [7] was “inactive” each time.

Consider `C=C[C@H]1C(O[C@@H]2O[C@H](CO)[C@@H](O)[C@H](O)[C@H]2O)OC=C2C(=O)N3CCc4c([nH]c5ccccc45)C3CC21` (stereo partly specified), for which the Potency result in assay [1], in assay [2], in assay [3], in assay [4], in assay [5] and in assay [6] was “inactive” in each case. For the same compound, the Potency result in assay [7] was “inactive”.

`O=C(O)c1ccccc1NC(=O)N1CCC(c2ccccc2C(F)(F)F)CC1`: the Potency result in assay [1], in assay [2], in assay [3], in assay [4], in assay [5] and in assay [6] was “inactive” throughout. The Potency entry in assay [7] was “inactive”.

As to `CNCc1ccc(-c2cc(-c3nc(-c4ccc(S(=O)(=O)C(C)C)cc4)cnc3N)on2)cc1`, the Potency in assay [1] is 183 nM (active) and 93.4 nM (active). In addition, the Potency entry in assay [2], in assay [3], in assay [4], in assay [5], in assay [6] and in assay [7] was “inactive” throughout.

On to `C=C1CC[C@@H]2[C@](C)(CO[C@@H]3O[C@H](CO)[C@@H](O)[C@H](O)[C@H]3O)[C@H](O)CC[C@@]2(C)[C@@H]1C/C=C1/C(=O)OC[C@H]1O`, for which the Potency entry in assay [1], in assay [2], in assay [3], in assay [4], in assay [6] and in assay [7] was “inactive” each time. Moreover, in assay [5], the Potency is 13 µM (active).

With `CC(=O)N[C@H]1[C@H](O[C@H]2CC[C@@]3(C)C(CC[C@]4(C)C3CC=C3C5CC(C)(C)CC[C@]5(C(=O)O)[C@H](O)C[C@]34C)C2(C)C)O[C@H](CO[C@@H]2OC[C@H](O)[C@H](O)[C@H]2O[C@@H]2OC[C@@H](O)[C@H](O)[C@H]2O)[C@@H](O)[C@@H]1O` (stereo partly specified), the activity change, negative = cell killing in assay [1] was 3.06% [at 9.23 µM]. Also, the Potency result in assay [2] and in assay [3] was “inactive” throughout. In assay [4], the activity change, negative = inhibition is -1.17% [at 11.6 µM]. Besides, in assay [5], the activity change, negative = thiol reactive is 85% [at 11.5 µM]. For the same compound, the activity, negative = inhibition in assay [6] is 0% [at 11.6 µM]. Besides, the redox activity (% of DA3003) in assay [7] was 8.12% [at 11.5 µM].

Take `COc1cc2c(cc1OC)CC(=O)N(CCCNC[C@H]1Cc3cc(OC)c(OC)cc31)CC2`: the Potency entry in assay [1], in assay [2], in assay [3], in assay [4], in assay [5] and in assay [6] was “inactive” in each case. In addition, in assay [7], the Potency entry is “inactive”.

On to `N[C@@]1(C(=O)O)CC[C@H]2[C@H](C(=O)O)[C@H]21`, for which the Potency result in assay [1], in assay [2], in assay [3], in assay [4], in assay [5] and in assay [6] was “inactive” throughout. The Potency result in assay [7] is “inactive”.

As for `CC1=CCC(C(C)(C)O[C@@H]2O[C@H](CO[C@@H]3O[C@@H](C)[C@H](O)[C@@H](O)[C@H]3O)[C@@H](O)[C@H](O)[C@H]2O)CC1` (stereo partly specified), the Potency result in assay [1], in assay [2], in assay [3], in assay [4], in assay [5] and in assay [6] was “inactive” throughout. In addition, the Potency entry in assay [7] is “inactive”.
